Source: PubChem BioAssay (NCATS)
A number with no mark means an inactive call. Results filed as inconclusive are left out. Entries that show only a call come without a potency. Calls of active or inactive are those of the source. Unless noted, the call rests on the fitted dose curve; in most records, active means well fitted curve in the direction sought with a large enough effect; inconclusive means small, poorly fitted or top-dose-only effect, or another doubt; inactive means no such curve, though single readings can be large; an effect the other way counts as inactive or inconclusive.

How the values were obtained:
[1] = qHTS of Trypanosoma Brucei Inhibitors: LOPAC Validation (AID 624147)
Summary of the method: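 Luminescent Kinase-Glo Plus end-point after 45 min room-temperature reaction of T. brucei pyruvate kinase started with 130 uM ADP (final). Buffer TEA 50 mM pH 7.2 with KCl, MgCl2, BSA, Tween-20; titration-based qHTS with fitted concentration-effect curves.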

[2] = biological target: Glucagon-like peptide 1 receptor (Homo sapiens) (UniProt P43220); assay: qHTS of GLP-1 Receptor Agonists: LOPAC Validation (AID 624148);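 further: higher luminescence signal means agonism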
Summary of the method: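 HEK293 cells stably co-expressing GLP-1R and a cAMP-responsive luciferase reporter, plated 12 hours before compound, then incubated 4-6 hr at 37 deg C. Luminescence read 12 min after detection reagent.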

[3] = qHTS of Nrf2 Activators: LOPAC Validation (AID 624149)
Summary of the method: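 Following overnight seeding in 5% FBS OPTI-MEM, AREc32_Fluc cells receive compounds for a 24 hr incubation at 37 deg C with 5% CO2. Steady-Glo is added, and after 30 min at RT luminescence is recorded.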

[4] = HTS Assay for Allosteric Antagonists of the Human D2 Dopamine Receptor: Hit Validation in HTRF (AID 624455);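 further: stable D1 dopamine receptor cell line scored for blocking the D1 response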
Summary of the method: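 Validation of hits used D1 receptor stably expressed in cells with HTRF detection of response inhibition; origin screen measured calcium flux following EC80 dopamine in a force-coupled, inducible Hek293 Trex D2 cell line.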

[5] = biological target: Arylsulfatase A (Homo sapiens) (UniProt P15289); assay: qHTS screen for enhancers of Arylsulfatase A (ASA1): LOPAC Validation Assay (AID 720538)
Summary of the method: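 Read-out: fluorescence at Ex=525/Em=598 nm after 1N NaOH final stop. Patient fibroblasts carrying ASA-I179S had 48h compound exposure, then 14h room-temperature pNCS hydrolysis (0.5mM final) in lysis buffer. Signal increase = enhanced activity.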

[6] = qHTS for compounds that reverse cellular toxicity of Amyloid beta (A-beta) peptide in yeast: LOPAC Validation Assay (AID 720559)
Summary of the method: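 OD600 growth readout after 48 hr at 30 C; A-beta-toxic yeast plus pinned compounds in medium. Normalization: DMSO = negative, equimolar FeCl3 + clioquinol = positive.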

[7] = qHTS for Activators of Parkin Expression: LOPAC Validation Assay (NLuc Reporter) (AID 720572)
Summary of the method: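 NLuc signal, read 10 min after reagent and following a prior FLuc read, is normalized to DMSO (0) and positive controls (100%). Cells: neuronal Parkin-promoter coincidence reporter line; compounds tested 7-point, 24 h, 37 C, 5% CO2.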

[8] = qHTS for Activators of Parkin Expression: LOPAC Validation Assay (FLuc Reporter) (AID 720573)
Summary of the method: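 FLuc luminescence read-out from a neuronal line expressing a Parkin-promoter-driven coincidence reporter. Cells treated 24 h at 37 C, 5% CO2 with compounds at 7 concentrations; signal increase normalized to DMSO and positive control.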

[9] = qHTS assay for small molecule activators of the p53 signaling pathway (AID 651743; active means well fitted activation curve with a large enough effect in the signal ratio, not every such curve was filed as active; the % refers to the signal ratio; further: series mostly up to about 92 µM); details: HCT-116 p53RE-bla, beta-lactamase FRET ratio, 16 h; activation: active compounds read high
Summary of the method: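 Reporter: beta-lactamase driven by p53 response elements, stably integrated in HCT-116 cells. Cells seeded at 4,000/well, 5 h preincubation, compound (DMSO) 16 h at 37 C; B/G FRET substrate 2 h RT; fluorescence intensity read.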

[10] = qHTS assay for small molecule activators of the nuclear factor-kappa B (NF-kB) signaling pathway (AID 651749; active means well fitted activation curve with a large enough effect in the signal ratio; the % refers to the signal ratio; further: series mostly up to about 77 µM); details: NF-kB-bla ME-180 cells, beta-lactamase FRET ratio, 16 h; active compounds read high
Summary of the method: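 NF-kB-bla ME-180 cells, 2,000/well; 23 nL compound or DMSO pinned; 16 hr, 37C/5% CO2; beta-lactamase FRET read-out.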

[11] = qHTS assay for environmental chemicals that activate the Aryl hydrocarbon Receptor (AhR) signaling pathway (AID 651777); details: 1A2-DRE human hepatoma cells, luciferase, 24 h; activation: active compounds read high; further: nearly all actives have a fitted effect of over 15% in size
Summary of the method: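 Human hepatoma 1A2-DRE cells stably carrying a DRE/CYP1A2 promoter–luciferase reporter, 1,200 cells/well, exposed to compound 24 hr at 37 C. Luciferase read by One-Glo luminescence after 30 min at room temperature; increased signal marks AhR activation.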

[12] = biological target: Peroxisome proliferator-activated receptor alpha (Homo sapiens) (UniProt Q07869); assay: qHTS assay for small molecule agonists of the peroxisome proliferator-activated receptor alpha (PPARalpha) signaling pathway (AID 651778); details: PathHunter PPARalpha complementation, chemiluminescence, 6 h; active compounds read high
Summary of the method: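 Enzyme-fragment complementation assay in which ligand-bound PPARalpha translocates and forms an active enzyme that generates chemiluminescence. Cells were plated overnight, exposed to compound for 6 hr at 37 C, and then given detection reagent for 60 min at room temperature.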

[13] = qHTS assay for small molecule disruptors of the mitochondrial membrane potential - 1 hr assay (AID 651754; calls by dose curve; further: potency means the concentration at half of the fitted maximal effect; nearly all actives have a fitted effect of over 35% in size)
Summary of the method: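 In this qHTS format, a 1 hr compound treatment of HepG2 cells precedes Mito-MPS staining, and membrane potential is judged from aggregate (red) against monomer (green) fluorescence intensity.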

[14] = qHTS assay for small molecule disruptors of the mitochondrial membrane potential - 5 hr assay (AID 651755; calls by dose curve; further: potency means the concentration at half of the fitted maximal effect; nearly all actives have a fitted effect of over 40% in size)
Summary of the method: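 Read-out: ratiometric Mito-MPS fluorescence, green monomer (ex 490/em 535) vs red mitochondrial aggregate (ex 540/em 590). HepG2 cells treated 5 hr at 37C before 30 min dye loading.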

[15] = biological target: Nuclear receptor ROR-gamma (Homo sapiens) (UniProt P51449); assay: qHTS assay for small molecule antagonists of the retinoid-related orphan receptor gamma (ROR-gamma) signaling pathway (AID 651802); further: potency means the concentration at half of the fitted maximal effect; nearly all actives have a fitted effect of over 60% in size
Summary of the method: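 Doxycycline-induced reporter activity in engineered CHO cells (TET-inducible ROR, RORE-LUC) was measured by luminescence after 16hr compound exposure at 37C.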

[16] = qHTS assay for small molecule agonists of the antioxidant response element (ARE) signaling pathway measured by Nrf2-dependant transcriptional activity (AID 720636; active means well fitted curve in the direction sought with a large enough effect in the repeat runs; an effect the other way counts as inactive or inconclusive)
Summary of the method: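 ARE-luc HepG2 cells carrying an Nrf2-responsive luciferase reporter, in medium with 1% dialyzed FBS, exposed to compound for 16 hr at 37 C, 5% CO2. Luminescence read 30 min after ONE-Glo addition.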

Sequence of Arylsulfatase A (Homo sapiens) (P15289 whole entry, looked up): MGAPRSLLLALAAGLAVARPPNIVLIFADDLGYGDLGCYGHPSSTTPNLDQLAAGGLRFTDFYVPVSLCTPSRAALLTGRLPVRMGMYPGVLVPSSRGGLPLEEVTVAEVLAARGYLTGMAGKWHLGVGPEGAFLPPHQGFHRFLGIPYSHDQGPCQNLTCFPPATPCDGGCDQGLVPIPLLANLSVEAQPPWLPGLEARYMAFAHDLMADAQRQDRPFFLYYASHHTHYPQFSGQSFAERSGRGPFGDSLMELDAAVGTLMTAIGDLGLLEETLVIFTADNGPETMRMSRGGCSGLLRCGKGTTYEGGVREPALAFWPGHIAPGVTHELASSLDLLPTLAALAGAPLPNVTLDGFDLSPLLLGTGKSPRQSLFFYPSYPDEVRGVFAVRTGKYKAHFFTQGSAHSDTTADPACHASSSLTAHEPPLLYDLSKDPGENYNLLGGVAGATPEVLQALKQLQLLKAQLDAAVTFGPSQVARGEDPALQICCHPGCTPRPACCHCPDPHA
Sequence of Glucagon-like peptide 1 receptor (Homo sapiens) (P43220 whole entry, looked up): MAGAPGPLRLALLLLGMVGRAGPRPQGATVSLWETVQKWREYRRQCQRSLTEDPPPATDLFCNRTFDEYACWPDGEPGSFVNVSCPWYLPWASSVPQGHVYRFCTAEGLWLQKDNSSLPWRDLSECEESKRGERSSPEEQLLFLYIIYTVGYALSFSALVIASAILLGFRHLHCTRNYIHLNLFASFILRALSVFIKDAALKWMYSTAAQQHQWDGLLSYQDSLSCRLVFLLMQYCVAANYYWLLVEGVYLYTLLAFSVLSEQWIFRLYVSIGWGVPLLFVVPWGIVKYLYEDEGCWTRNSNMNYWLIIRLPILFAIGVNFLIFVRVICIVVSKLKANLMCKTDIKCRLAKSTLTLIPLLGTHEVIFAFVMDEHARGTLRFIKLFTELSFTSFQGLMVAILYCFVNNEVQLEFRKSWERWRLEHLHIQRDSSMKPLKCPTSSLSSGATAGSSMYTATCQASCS
Sequence of Peroxisome proliferator-activated receptor alpha (Homo sapiens) (Q07869 whole entry, looked up, the tested form may be a part): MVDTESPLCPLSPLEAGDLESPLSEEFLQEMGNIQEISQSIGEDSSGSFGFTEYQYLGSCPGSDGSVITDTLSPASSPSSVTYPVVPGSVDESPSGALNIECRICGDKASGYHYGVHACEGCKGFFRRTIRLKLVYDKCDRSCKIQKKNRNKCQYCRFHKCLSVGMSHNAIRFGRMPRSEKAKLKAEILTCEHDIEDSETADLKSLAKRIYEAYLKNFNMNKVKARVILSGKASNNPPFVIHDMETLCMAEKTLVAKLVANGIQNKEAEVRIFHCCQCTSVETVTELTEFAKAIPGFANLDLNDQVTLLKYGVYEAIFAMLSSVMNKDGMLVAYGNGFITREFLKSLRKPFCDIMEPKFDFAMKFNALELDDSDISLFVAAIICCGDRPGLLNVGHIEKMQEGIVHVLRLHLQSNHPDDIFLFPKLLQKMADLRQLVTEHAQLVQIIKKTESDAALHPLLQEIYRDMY
Sequence of Nuclear receptor ROR-gamma (Homo sapiens) (P51449 whole entry, looked up): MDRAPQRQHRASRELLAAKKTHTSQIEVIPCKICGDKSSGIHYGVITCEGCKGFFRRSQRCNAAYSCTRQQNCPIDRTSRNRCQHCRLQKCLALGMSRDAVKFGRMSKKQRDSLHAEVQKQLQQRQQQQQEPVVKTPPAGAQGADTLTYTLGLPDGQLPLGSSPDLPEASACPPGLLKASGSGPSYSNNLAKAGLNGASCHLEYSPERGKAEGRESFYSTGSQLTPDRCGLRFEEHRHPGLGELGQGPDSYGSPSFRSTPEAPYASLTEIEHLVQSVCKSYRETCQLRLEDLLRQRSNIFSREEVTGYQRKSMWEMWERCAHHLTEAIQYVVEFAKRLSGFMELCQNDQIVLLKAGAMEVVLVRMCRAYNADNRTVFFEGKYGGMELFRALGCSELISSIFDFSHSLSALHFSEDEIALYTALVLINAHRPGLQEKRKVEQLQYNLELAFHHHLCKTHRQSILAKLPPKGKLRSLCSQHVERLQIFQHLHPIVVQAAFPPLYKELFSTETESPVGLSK

SMILES: Cc1c2ccncc2c(C)c2c1[nH]c1ccccc12
- Potency [1]: inactive
- outcome [2]: inactive
- Potency [3]: inactive
- Potency [4]: inactive
- Potency [5]: inactive
- outcome [6]: inactive
- Potency [7]: inactive
- outcome [8]: inactive

SMILES: O=S1(=O)N(CCN2CC=C(c3c[nH]c4cc(F)ccc34)CC2)c2cccc3c2N1CCC3
- Potency [1]: inactive
- outcome [2]: inactive
- Potency [3]: inactive
- Potency [4]: inactive
- Potency [5]: inactive
- outcome [6]: inactive
- Potency [7]: inactive
- outcome [8]: inactive

SMILES: C=CCN1CCC23c4c5ccc(O)c4O[C@H]2C(=O)CC[C@@]3(O)C1C5 (some centres not stated)
- Potency [1]: inactive
- outcome [2]: inactive
- Potency [3]: inactive
- Potency [4]: inactive
- Potency [5]: inactive
- outcome [6]: inactive
- Potency [7]: inactive
- outcome [8]: inactive

SMILES: COc1ccc2[nH]c3c(c2c1)CCNC3
- Potency [1]: inactive
- outcome [2]: inactive
- Potency [3]: inactive
- Potency [4]: inactive
- Potency [5]: inactive
- outcome [6]: inactive
- Potency [7]: inactive
- outcome [8]: inactive

SMILES: NC(Cc1ccc(N(CCCl)CCCl)cc1)C(=O)O (configuration not stated)
- Potency [1]: inactive
- outcome [2]: inactive
- Potency [3]: inactive
- Potency [4]: inactive
- Potency [5]: inactive
- outcome [6]: inactive
- Potency [7]: inactive
- outcome [8]: inactive

SMILES: CCCN1CC[C@@H]2c3cc(O)ccc3CC[C@@H]21
- Potency [1]: inactive
- outcome [2]: inactive
- Potency [3]: inactive
- Potency [5]: inactive
- outcome [6]: inactive
- Potency [7]: inactive
- outcome [8]: inactive

SMILES: C[C@@H]1[C@@H]2Cc3ccc(O)cc3[C@@]1(C)CCN2CC1CC1
- Potency [1]: inactive
- Potency [5]: inactive
- outcome [6]: inactive
- Potency [7]: inactive
- outcome [8]: inactive

SMILES: C#CCN1CC(=O)N(COC(=O)C2C(C=C(C)C)C2(C)C)C1=O (configuration not stated)
- activation [9]: -4.17%
- activation [10]: 1.36%
- activation [11]: 3.63%
- max response [12]: 0.547%

SMILES: C[C@H]1CC[C@@H]2[C@@H](C)[C@H]3[C@H](C[C@H]4[C@@H]5CC=C6CC(O[C@@H]7O[C@H](CO)[C@H](O)[C@H](O[C@@H]8O[C@H](CO)[C@@H](O)[C@H](O)[C@H]8O)[C@H]7O[C@H]7O[C@@H](C)[C@H](O)[C@@H](O)[C@H]7O)CC[C@]6(C)[C@H]5CC[C@]34C)N2C1 (some centres not stated)
- Potency [13]: 33.5 µM (active)
- Potency [14]: 33.5 µM (active)
- activation [11]: -8.71%
- max response [12]: -0.952%
- Potency [15]: 13.3 µM (active)
- Potency [16]: inactive
